Rows were chosen to be rich in hits. Some 2.8% of all compounds tested hit in one or more screens of this group.
GLP1R cytotox: qHTS of GLP-1 Receptor Inverse Agonists: Cytotox Screen. Potency, µM (top dose mostly 38.3 µM), without a hit: at the highest dose activity change, negative = inhibition, hits mostly inhibitors. 410,000 compounds, 0.13% hits. HEK293 cAMP-luciferase reporter cells, luminescence, 24 h;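 further: loss of luciferase light is scored as toxicity; on the % scale 0 is the no-effect control and ±100 the full control effect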
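Compound-treated cells are incubated 24 hr at 37 deg C under 5% CO2 after a 12 hour attachment period, then luciferase detection reagent is added and luminescence is measured following 12 min at room temperature; lowered signal indicates toxicity.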
Mito fusion yeast: qHTS Assay for Small Molecule Inhibitors of Mitochondrial Division or Activators of Mitochondrial Fusion. S. cerevisiae fusion-defective mutant growth rescue, CellTiterGlo 48 h. Potency, µM (titrated, usually from 46.1 µM), for inactives: at the highest dose growth rescue (activation), actives largely listed as activators. 320,000 compounds, 0.23% hits; further: % of control where 0% means no effect; nearly all actives have a fitted effect of over 45% in size
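Luminescent cell viability in 1536-well qHTS format served as the measure of rescued growth in ts fusion-mutant S. cerevisiae cultured on non-fermentable YPEG for 48 hours at 37C.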
GLP-1R inv ag: qHTS of GLP-1 Receptor Inverse Agonists (Inhibition Mode). 410,000 compounds, 1.6% hits. HEK293 GLP-1R CRE-luciferase, luminescence, 24 h; GLP-1R form is constitutively active. Potency, µM (top dose mostly 38.3 µM), without a hit: top-dose activity change, negative = inhibition, usual class: inhibitors; further: on the % scale 0 is the no-effect control and ±100 the full control effect; nearly all actives have a fitted effect of over 55% in size
Target sequence (P43220 whole entry, looked up): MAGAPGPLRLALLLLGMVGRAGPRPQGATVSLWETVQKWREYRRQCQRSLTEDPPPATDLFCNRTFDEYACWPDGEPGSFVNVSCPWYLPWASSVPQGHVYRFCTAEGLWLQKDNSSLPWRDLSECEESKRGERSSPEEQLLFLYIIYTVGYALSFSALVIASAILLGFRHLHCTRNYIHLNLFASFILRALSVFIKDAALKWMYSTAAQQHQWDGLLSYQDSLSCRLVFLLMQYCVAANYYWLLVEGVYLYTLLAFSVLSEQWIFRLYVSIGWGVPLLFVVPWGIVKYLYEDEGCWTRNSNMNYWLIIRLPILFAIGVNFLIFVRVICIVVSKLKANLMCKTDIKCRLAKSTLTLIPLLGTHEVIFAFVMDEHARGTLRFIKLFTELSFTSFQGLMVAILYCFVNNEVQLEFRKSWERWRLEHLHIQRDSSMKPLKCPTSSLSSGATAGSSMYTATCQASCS
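Cells are plated, allowed 12 hours at 37 deg C, then treated with compounds for 24 hr before luciferase detection reagent is added and luminescence is read after 12 min at room temperature. The HEK293 line carries constitutively active GLP-1R with a cAMP-responsive reporter.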
GLP-1R agonist: qHTS of GLP-1 Receptor Agonists. Glucagon-like peptide 1 receptor (Homo sapiens), P43220. HEK293 GLP-1R CRE-luciferase, luminescence, 4-6 h; cells express a hypersensitive GLP-1R form. Potency, µM (titrated, usually from 45.6 µM), without a hit: at the highest dose activation, hits mostly activators. 380,000 compounds, 0.007% hits. AID 624172, 2012; further: % of control where 0% means no effect
BRCA1 expr up: qHTS Assay to Identify Small Molecule Activators of BRCA1 Expression; MCF7-BRCA1-FFLuc reporter, luminescence, 48 h; response scale: scaled: vehicle 0%, 10 µM genistein 100%; Potency, µM (doses to about 46.1 µM), for inactives: at the top dose activation, actives largely listed as activators; 380,000 compounds, 1.1% hits; further: nearly all actives have a fitted effect of over 80% in size
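Luminescence from a BRCA1-driven firefly luciferase in MCF7 cells was read after 48 h compound exposure at 37 C. Data normalized against DMSO and a 10microM genistein activation control, then curve-fitted across the titration.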
* = called active by the depositor; ? = inconclusive; · = not tested or not shown; ! = repeats disagree; [ ] = another dose, or the depositor's remark. The call rests on the fitted dose curve; in most records, active means well fitted curve in the direction sought with a large enough effect; inconclusive means small, poorly fitted or top-dose-only effect, or another doubt; inactive means no such curve, though single readings can be large; an effect the other way counts as inactive or inconclusive. Potency means the concentration at half of the fitted maximal effect.

SMILES	GLP1R cytotox	Mito fusion yeast	GLP-1R inv ag	GLP-1R agonist	BRCA1 expr up
CCC(C(=O)NCCC(C)C)n1ccc2cc(S(=O)(=O)N3CCCCC3)ccc21 (centres undefined)	-9.8%	-4.4%	7.94µM*	1.5%	-39.2%
COc1ccc(NC(=O)c2ccco2)c([N+](=O)[O-])c1	-19.8%	-2.8%	0.0%	-0.9%	?
COC(=O)c1sc(NC(=O)COc2ccccc2)nc1C	-6.5%	1.6%	39.8%	4.5%	7.94µM*
O=C(Nc1ccc(Cl)c(Cl)c1)Nc1ccon1	?	-16.3%	7.94µM*	5.3%	-43.9%
CCOc1cc(CNCCO)cc(Br)c1OCc1cccs1	7.6%	-9.0%	?	-0.7%	-50.4%
O=C(N/N=C/c1c[nH]c2ccccc12)c1ccccc1	-5.3%	1.0%	14.0%	-6.9%	10µM*
CC(C(=O)Nc1cc(Cl)cc(Cl)c1)N1CCCC1 (centres undefined)	2.8%	-0.4%	12.6µM*	13.1%	-10.0%
CCCCCCC(C)n1cc(C(C)=O)c(=O)n(C)c1=O (centres undefined)	9.6%	-3.9%	-21.4%	7.6%	-23.5%
CC1(C)C([N+](=O)[O-])C(c2ccccc2O)NC(c2ccccc2O)C1[N+](=O)[O-] (centres undefined)	21.4%	3.3%	10µM*	5.8%	-30.6%
Cc1ccc(NC(=O)CN(C)C(=O)C(Sc2ccccc2)c2ccccc2)cc1 (centres undefined)	-25.7%	6.2%	8.91µM*	0.0%	-11.9%
CSc1ccc(CN(C)C(=O)C(c2ccccc2)c2ccccc2)cc1	-27.8%	10.0%	10µM*	20.9%	-0.7%
CC(C)CCNC(=O)CN(Cc1ccccc1)C(=O)CCC(=O)Nc1nccs1	-5.0%	2.1%	14.3%	13.2%	-36.6%
Cc1ccc(N2C(=O)N(Cc3cc(=O)n4ccccc4n3)c3ccccc3S2(=O)=O)cc1Cl	-21.4%	·	?	·	·
CCOC(=O)C1CCCN(C(=O)c2cn(-c3ccccc3)nc2-c2cccnc2)C1 (centres undefined)	-3.5%	-2.1%	1.2%	24.1%	-16.6%
COc1cc(OC)c2c(=O)cc(-c3ccccc3)oc2c1	3.5%	-1.0%	50.7%	16.8%	7.94µM*
Cc1ccc(CNC(=O)c2cc(S(=O)(=O)N3CCCC(C)C3)cn2C)cc1 (centres undefined)	1.4%	·	-8.5%	1.5%	28.9%
COc1cc(OC)cc(C(=O)N=c2sc3ccccc3n2C)c1	-7.4%	-6.6%	9.1%	4.0%	?
Nc1nc(SCc2ccccc2)c2ncn(C3CCCO3)c2n1 (centres undefined)	5.5%	·	90.7%	35.4%	8.91µM*
O=C1C=CC(=O)N1c1cccc(-c2ccccc2)c1	12.6µM*	3.6%	?	0.3%	25.5%
COc1ccc(C(C)=O)cc1Cn1c(C)c(C(=O)NCc2cccc(Cl)c2)sc1=O	-5.0%	·	13.4%	5.7%	-1.1%
Cc1ccc(SCC(=O)O/N=C(\N)c2cccc([N+](=O)[O-])c2)cc1	-7.0%	-2.8%	3.0%	-1.0%	4.4%
CCCCn1cnc2sc(-c3ccccc3)cc2c1=O	-11.4%	2.7%	?	-2.2%	?
O=C(CSc1ccc2ccccc2n1)N1CCC(c2noc3ccc(F)cc23)CC1	-8.9%	20µM*	?	16.1%	-31.1%
CC(=O)NNC(=O)c1[nH]c2ccc(Cl)cc2c1-c1ccccc1	-8.9%	-9.5%	?	0.9%	-4.1%
COc1ccc(NC(=S)NC(=O)c2ccccc2)cn1	?	-8.3%	48.4%	8.3%	11.2µM*
SMILES	GLP1R cytotox	Mito fusion yeast	GLP-1R inv ag	GLP-1R agonist	BRCA1 expr up
CCOc1ccc(C(O)(c2ccccc2OC)C(CN2CCCC2)c2ccccc2)cc1 (centres undefined)	-13.5%	-9.6%	?	-3.4%	-4.3%
S=C(NCc1ccc(Cl)cc1)Nc1ccc(Cl)cc1Cl	10.8%	-5.2%	?	-18.1%	-33.3%
CCCN(C)CCCOc1cc2nc(N3CCCN(C)CC3)nc(NC3CCN(C)CC3)c2cc1OC	·	·	·	·	-49.9%
O=C(Nc1nnc(C2CCCC2)s1)C1CCC1	23.0%	1.1%	11.0%	7.9%	11.2µM*
Cc1ccc(C2CC(=O)Nc3c2ccc2ccccc32)cc1[N+](=O)[O-] (centres undefined)	8.1%	22.4µM*	?	13.5%	-53.3%
Cn1nc(C(F)(F)F)c(-c2ccc(Br)cc2)c1NC(=O)c1cccnc1	-14.3%	14.8%	?	7.4%	-7.3%
N#Cc1nc(-c2ccc(Cl)cc2)oc1NCCc1ccccn1	-2.0%	2.5%	37.3%	-0.5%	3.55µM*
COc1ccccc1N1CCN(c2nc3ccccc3nc2C(C#N)C(=O)OC(C)C)CC1 (centres undefined)	-22.8%	22.4%	11.2µM*	-5.3%	-24.5%
COc1ccc(-c2nc(Cn3c(SCc4ccccc4F)nc4cccnc43)c(C)o2)cc1	3.1%	·	-4.7%	·	·
Cc1c(Cc2ccccc2)c(=O)oc2c(O)c(O)ccc12	53.0%	27.6%	?	16.6%	-34.9%
COc1ccccc1C(=O)N(CCN(C)C)c1nc2cc(C)cc(C)c2s1	-17.0%	-13.6%	11.2µM*	8.4%	-3.4%
CN(c1ccc(OCC(=O)N2CCN(c3ccc(F)cc3)CC2)cc1)S(=O)(=O)c1cccs1	-3.5%	10.0%	11.2µM*	0.4%	-4.5%
CCCCOc1ccc(C(O)C(CN2CCOCC2)c2ccccc2)cc1 (centres undefined)	2.0%	?	10µM*	-0.7%	-3.6%
CC(=O)N1N=C(c2ccc(C)cc2)CC1c1ccc2c(c1)OCO2 (centres undefined)	10.0%	3.7%	-29.0%	14.6%	4.47µM*
COc1ccc(OC)c(CCNC(=O)c2ccc(CS(=O)(=O)c3ccc(Br)cc3)o2)c1	4.0%	9.7%	?	19.1%	-18.6%
COc1cc2nc(N3CCCCC3)nc(NC3CCN(Cc4ccccc4)CC3)c2cc1OC	·	·	·	·	-58.6%
CC(C)COc1cccc(C(=O)Nc2ccc(CN3CCOCC3)cc2)c1	-23.7%	7.4%	8.91µM*	7.4%	20.9%
O=C(O)/C(=C\c1ccc(Cl)cc1)c1ccc(S(=O)(=O)N2CCCC2)s1	6.3%	-2.2%	16.6%	1.7%	-20.3%
COc1ccc(-c2csc(Nc3ncccc3C)n2)cc1OC	-10.8%	-3.4%	19.3%	?	2.82µM*
C#CCN1C=CC(=O)[C@@H](O)[C@H]1c1ccccc1Br	2.2%	·	15.2%	-0.5%	-8.2%

Screening data from PubChem.
